Experimental data as given in PubChem BioAssay AID1159580 (chemical genetic matrix, 2015).
Among all 5,500 compounds or so, about 2,000 (36%) were called active. Inconclusive results (about 18%) are left out. Cut-off read from the data, not from the text of the source: active = normalized growth mostly below about 0.91 (no sharp cut-off); inconclusive = no clear call, values can overlap the other calls; inactive = mostly above about 0.92. The list shows a part of the results.

Assay: chemical genetic growth profiling, strain panel (AID 1159580);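 note: tested at 20 µM; growth read once vehicle control cultures reached saturation at 30 °C; 1 = growth at the plate median or of vehicle wells; lower values mean less growth of the strain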
Conditions: S. cerevisiae deletion strains, growth OD

Measured: normalized growth

C#CCCCCCCCCCCCC(=O)CC(O)COC(C)=O (centres undefined)
inactive: locus YAL021C, strain ccr4, active compounds read low 0.964 | locus YAL026C, strain drs2, active compounds read low 0.982 | locus YAL030W, strain snc1, active compounds read low 0.983 | locus YBL061C, strain skt5, active compounds read low 0.977 | locus YBR009C, strain hhf1, active compounds read low 0.991 | locus YBR021W, strain FUR4, active compounds read low 0.91 | locus YBR023C, strain chs3, active compounds read low 0.978 | locus YBR171W, strain sec66, active compounds read low 0.963 | locus YBR229C, strain ROT2, active compounds read low 0.953 | locus YBR231C, strain swc5, active compounds read low 0.977 | locus YBR279W, strain paf1, active compounds read low 0.986 | locus YCL011C, strain gbp2, active compounds read low 0.936 | locus YCL016C, strain dcc1, active compounds read low 0.984 | locus YCL061C, strain MRC1, active compounds read low 0.999 | locus YCL069W, strain vba3, active compounds read low 0.975 | locus YCR088W, strain abp1, active compounds read low 0.974 | locus YDL005C, strain med2, active compounds read low 0.967 | locus YDL040C, strain nat1, active compounds read low 0.99 | locus YDL185W, strain tfp1, active compounds read low 0.959 | locus YDR001C, strain nth1, active compounds read low 0.991 | locus YDR069C, strain doa4, active compounds read low 0.966 | locus YDR137W, strain rgp1, active compounds read low 0.854 | locus YDR150W, strain NUM1, active compounds read low 0.964 | locus YDR159W, strain sac3, active compounds read low 0.989 | locus YDR195W, strain ref2 1.04 | locus YDR297W, strain sur2, active compounds read low 0.979 | locus YDR334W, strain swr1, active compounds read low 0.98 | locus YDR335W, strain msn5, active compounds read low 0.973 | locus YDR388W, active compounds read low 0.975 | locus YEL003W, strain gim4, active compounds read low 0.951 | locus YEL037C, strain rad23, active compounds read low 0.979 | locus YEL061C, strain CIN8 (second series), active compounds read low 0.98 | locus YER015W, strain faa2, active compounds read low 0.991 | locus YER016W, strain bim1, active compounds read low 0.99 | locus YER110C, active compounds read low 0.967 | locus YER111C, strain swi4, active compounds read low 0.964 | locus YER155C, strain BEM2 (second series), active compounds read low 0.9 | locus YFR010W, strain ubp6, active compounds read low 0.974 | locus YGL167C, strain pmr1, active compounds read low 0.991 | locus YGL173C, strain kem1, active compounds read low 0.979 | locus YGL227W, strain vid30, active compounds read low 0.974 | locus YGL240W, strain doc1, active compounds read low 0.969 | locus YGL253W, strain hxk2, active compounds read low 0.981 | locus YHR013C, strain ard1, active compounds read low 0.849 | locus YHR027C, strain rpn1, active compounds read low 0.989 | locus YHR094C, strain hxt1, active compounds read low 0.961 | locus YHR142W, strain chs7, active compounds read low 0.884 | locus YHR200W, strain rpn10, active compounds read low 0.977 | locus YIL073C, strain SPO22, active compounds read low 0.739 | locus YIL125W, strain kgd1, active compounds read low 0.97 | locus YIR030C, strain dcg1, active compounds read low 0.945 | locus YJL092W, strain hpr5, active compounds read low 0.965 | locus YJL095W, strain BCK1 (second series), active compounds read low 0.985 | locus YJL115W, strain asf1, active compounds read low 0.991 | locus YJL154C, strain vps35, active compounds read low 0.984 | locus YJL164C, strain tpk1, active compounds read low 0.945 | locus YJL166W, strain qcr8, active compounds read low 0.909 | locus YJL168C, strain set2, active compounds read low 0.979 | locus YJL187C, strain SWE1, active compounds read low 0.978
active: locus YAL013W, strain DEP1, active compounds read low 0.909 | locus YCL029C, strain bik1, active compounds read low 0.901 | locus YDL035C, strain GPR1, active compounds read low 0.8 | locus YDL074C, strain BRE1, active compounds read low 0.622 | locus YDL101C, strain DUN1, active compounds read low 0.84 | locus YDL134C, strain PPH21, active compounds read low 0.807 | locus YDL192W, strain arf1, active compounds read low 0.912 | locus YDR101C, strain arx1, active compounds read low 0.881 | locus YDR162C, strain NBP2, active compounds read low 0.642 | locus YDR318W, strain mcm21, active compounds read low 0.819 | locus YDR392W, strain spt3, active compounds read low 0.476 | locus YDR502C, strain sam2, active compounds read low 0.799 | locus YEL061C, strain CIN8, active compounds read low 0.855 | locus YER155C, strain BEM2, active compounds read low 0.585 | locus YER167W, strain BCK2, active compounds read low 0.807 | locus YGL078C, strain dbp3, active compounds read low 0.916 | locus YGL086W, strain mad1, active compounds read low 0.867 | locus YGL248W, strain PDE1, active compounds read low 0.788 | locus YGR078C, strain PAC10, active compounds read low 0.708 | locus YGR135W, strain pre9, active compounds read low 0.739 | locus YGR229C, strain SMI1, active compounds read low 0.651 | locus YGR252W, strain gcn5, active compounds read low 0.705 | locus YHR030C, strain SLT2, active compounds read low 0.911 | locus YHR079C, strain IRE1 (second series), active compounds read low 0.816 | locus YHR129C, strain ARP1, active compounds read low 0.837 | locus YIL066C, strain RNR3, active compounds read low 0.722 | locus YJL095W, strain BCK1, active compounds read low 0.665 | locus YJL129C, strain trk1, active compounds read low 0.843 | locus YJL134W, strain LCB3, active compounds read low 0.892 | locus YJL187C, strain SWE1 (second series), active compounds read low 0.839
